From PubChem BioAssay AID493209 (National Center for Advancing Translational Sciences (NCATS), 2011)
The source made the active and inactive calls.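 The calls were made as follows: active = compounds that raised 12-lipoxygenase product formation in the cuvette follow-up test, with a fitted potency; inactive = the rest, inconclusive results apart.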

biological target: Polyunsaturated fatty acid lipoxygenase ALOX12 (Homo sapiens) (UniProt P18054); assay: Activators of 12-hLO (12-human lipoxygenase): 12hLO Cuvette-Based Hit Validation Assay of Followup Compounds; conditions: purified 12-hLO, cuvette UV 234 nm product formation
Sequence (P18054 whole entry, looked up): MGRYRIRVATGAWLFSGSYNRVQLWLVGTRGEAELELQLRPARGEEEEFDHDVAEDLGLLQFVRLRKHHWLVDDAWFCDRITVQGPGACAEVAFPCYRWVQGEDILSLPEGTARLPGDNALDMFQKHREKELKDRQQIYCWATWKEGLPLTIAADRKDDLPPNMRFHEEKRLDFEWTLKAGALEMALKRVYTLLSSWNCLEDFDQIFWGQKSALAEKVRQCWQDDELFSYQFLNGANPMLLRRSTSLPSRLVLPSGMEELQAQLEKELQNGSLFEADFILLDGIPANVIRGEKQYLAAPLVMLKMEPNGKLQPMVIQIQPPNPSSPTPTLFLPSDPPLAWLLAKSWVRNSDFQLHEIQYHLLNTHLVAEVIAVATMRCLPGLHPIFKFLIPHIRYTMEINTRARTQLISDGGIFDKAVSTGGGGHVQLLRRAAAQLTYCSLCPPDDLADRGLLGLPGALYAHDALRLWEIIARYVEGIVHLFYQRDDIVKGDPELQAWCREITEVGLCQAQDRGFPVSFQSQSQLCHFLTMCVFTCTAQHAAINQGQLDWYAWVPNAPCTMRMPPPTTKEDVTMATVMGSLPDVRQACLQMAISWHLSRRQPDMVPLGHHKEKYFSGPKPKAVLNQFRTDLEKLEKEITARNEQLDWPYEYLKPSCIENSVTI
Procedure: The enzyme activity of 12-hLO was determined by a direct measurement of product formation by monitoring the absorbance at 234 nm in a 2 mL cuvette. IC50 values of inhibitors were obtained by measuring the enzymatic rate at a variety of concentrations (Carroll et al, Segraves et al). This assay was used to validate active or inconclusive putative activators identified in the primary screen (see related BioAssay AIDs). Assay Provider: Holman, T.R., University of California, Santa Cruz Screening Center PI: Austin, Christopher P. Screening Center: NIH Chemical Genomics Center
For control experiments, 2 mL of substrate buffer (10 uM arachidonic acid / 25 mM HEPES / 0.01% (v/v) Triton X-100, pH 8.0) was aliquoted in a cuvette with a magnetic stir bar. After equilibrium was ensured, an aliquot of inhibitor solvent was added (DMSO), and equilibrium was once again assured. The reaction was started by adding enzyme to the cuvette and the reaction was followed until completed. The inhibition experiments were performed as above, except the actual inhibitory compound was added instead of vehicle. To achieve an IC50, typically 5 concentrations of the inhibitor were studied. If the inhibitor concentration was constant, then five different reaction volumes were used. Step \ Parameter \ Value \ Description 1; UV-Vis; 234 nm; Equilibration 2; Reagent; 2 mL; Substrate buffer 3; UV-Vis; 234 nm; Equilibration 4; Reagent; varies; Compound 5; UV-Vis; 234 nm; Equilibration 6; Reagent; 50-200 nM; Enzyme 12-hLO 7; UV-Vis; 234 nm; Enzymatic reaction Step \ Notes 1; Blank cuvette to air. 2; 10 uM AA, 25 mM HEPES, 0.01% Triton X-100, pH 8. 3; No change in absorbance ensured. 4; Compound vehicle or compound in various concentrations depending on potency. 5; No change in absorbance ensured. 6; Enzyme concentration to achieve reaction rate between 0.02 and 0.04 AU/s. 7; Enzymatic reaction visualized until completion.

SMILES	outcome	Potency
CCCOC(=O)c1ccc(Oc2c(-c3ccc(O)cc3O)n[nH]c2C)cc1	inactive	
CC1=NN(c2ccc(Cl)cc2)C(=O)C1C(c1ccccc1O)c1c(C)[nH]n(-c2ccc(Cl)cc2)c1=O (centres undefined)	inactive	
O=C(/C=C/c1ccc(O)c(O)c1)c1ccc(S(=O)(=O)N2CCCCCC2)cc1	inactive	
COc1ccc(Cc2nc(C(=O)Nc3ccc(OC)cc3)cs2)cc1	inactive	
CCOc1ccc(-c2[nH]ncc2Oc2cccc(OC)c2)c(O)c1	inactive	
Oc1ccccc1-c1cc(-c2ccccc2Cl)[nH]n1	inactive	
Cc1ccc(C(=O)Nc2nnc(-c3ccco3)o2)cc1C	inactive	
COc1cccc(CNc2ccc(S(=O)(=O)Nc3nccs3)cc2)c1O	inactive	
O=C(Nc1nnc(-c2ccccn2)o1)c1ccc(Br)cc1	inactive	
CC1=NN(c2ccc(Cl)cc2)C(=O)C1C(c1cccc(O)c1)c1c(C)[nH]n(-c2ccc(Cl)cc2)c1=O (centres undefined)	inactive	
COc1ccc(NC2=NCC(Cc3ccc(Br)cc3)S2)cc1 (centres undefined)	inactive	
CCc1cc(-c2[nH]ncc2-c2ccc3c(c2)OCO3)c(O)cc1O	inactive	
Oc1ccc(C2=Nn3c(nnc3-c3ccco3)SC2)cc1O	inactive	
CSc1ccc(S(=O)(=O)Nc2ccc(S(=O)(=O)Nc3ccc(C)cc3)cc2)cc1	inactive	
Cc1ccc(S(=O)(=O)Nc2ccc(NC(=O)Nc3cccc(C(F)(F)F)c3)cc2)cc1	inactive	
Cc1cccnc1NCc1ccc(O)c2ncccc12		46.4 µM (active)
O=C1c2ccccc2NC(c2ccc(Cl)cc2Cl)N1O (centres undefined)		53.1 µM (active)
Cc1ccc(C(=O)/C=C/c2c[nH]c3ccccc23)cc1	inactive	
COc1ccc(-c2[nH]ncc2-c2ccc(Cl)cc2)c(O)c1	inactive	
